Screen size: about 400,000 compounds; about 2,100 (0.53%) were called active. Not shown: some 14% with an inconclusive outcome. How the calls were made is not given here. Only a selection was taken, and actives are over-represented in it overall.

For this assay, the target named is Ataxin-2 (Homo sapiens) (UniProt Q99700). As to the kind of experiment: qHTS for Inhibitors of ATXN expression. The format is functional. Background: qHTS replaces the single test concentration by a dilution series.
Ataxin-2 (Homo sapiens), sequence (Q99700 whole entry): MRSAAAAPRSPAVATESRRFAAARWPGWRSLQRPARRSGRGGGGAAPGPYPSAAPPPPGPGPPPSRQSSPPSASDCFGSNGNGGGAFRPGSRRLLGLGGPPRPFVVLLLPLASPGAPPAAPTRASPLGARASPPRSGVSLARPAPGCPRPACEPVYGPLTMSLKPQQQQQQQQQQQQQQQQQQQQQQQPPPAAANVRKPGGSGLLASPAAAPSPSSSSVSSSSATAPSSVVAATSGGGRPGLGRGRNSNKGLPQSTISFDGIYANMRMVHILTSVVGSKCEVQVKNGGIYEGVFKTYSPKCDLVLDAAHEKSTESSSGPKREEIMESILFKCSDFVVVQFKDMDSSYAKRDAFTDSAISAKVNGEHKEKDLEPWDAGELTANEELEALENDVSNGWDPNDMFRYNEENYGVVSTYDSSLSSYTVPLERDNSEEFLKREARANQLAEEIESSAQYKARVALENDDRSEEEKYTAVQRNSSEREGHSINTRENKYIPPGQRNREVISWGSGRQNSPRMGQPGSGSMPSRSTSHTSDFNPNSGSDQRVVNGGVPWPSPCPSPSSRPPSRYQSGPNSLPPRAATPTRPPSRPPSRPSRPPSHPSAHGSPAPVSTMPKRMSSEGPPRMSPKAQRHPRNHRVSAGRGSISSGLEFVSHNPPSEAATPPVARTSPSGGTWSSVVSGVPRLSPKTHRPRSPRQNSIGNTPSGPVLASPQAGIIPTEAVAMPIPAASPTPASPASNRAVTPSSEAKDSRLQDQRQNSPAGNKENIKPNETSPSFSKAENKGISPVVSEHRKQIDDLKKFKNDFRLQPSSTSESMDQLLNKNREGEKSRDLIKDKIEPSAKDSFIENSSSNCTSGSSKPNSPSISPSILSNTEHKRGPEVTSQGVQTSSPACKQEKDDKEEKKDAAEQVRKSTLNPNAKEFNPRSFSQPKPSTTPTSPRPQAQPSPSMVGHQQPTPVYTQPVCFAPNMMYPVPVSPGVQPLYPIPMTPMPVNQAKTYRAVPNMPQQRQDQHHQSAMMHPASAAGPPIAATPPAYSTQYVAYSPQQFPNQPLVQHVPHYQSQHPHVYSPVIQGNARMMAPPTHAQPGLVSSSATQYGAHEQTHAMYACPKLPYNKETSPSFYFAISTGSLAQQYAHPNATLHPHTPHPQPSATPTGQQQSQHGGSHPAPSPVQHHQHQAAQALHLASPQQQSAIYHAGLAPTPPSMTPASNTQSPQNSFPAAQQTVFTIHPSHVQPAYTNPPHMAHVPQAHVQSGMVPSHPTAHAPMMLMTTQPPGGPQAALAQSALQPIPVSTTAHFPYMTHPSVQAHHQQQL
As for `O=C1Nc2ccccc2/C1=C/c1c[nH]c(-c2ccccc2)n1`, the Potency result was “inactive”.

`CC[C@@]1(O)C(=O)OCc2c1cc1n(c2=O)Cc2cc3c(CN(C)C)c(O)ccc3nc2-1`: the Potency result was “inactive”.

As to `CCOC(=O)Nc1ccc2c(c1)C(=NNC(N)=S)c1ccccc1-2`, the Potency was 31.6 µM (active).

With `CCOc1ccccc1NC(=O)c1sc2nc(-c3ccc(OC)cc3)ccc2c1N`, the Potency entry was “inactive”.

Take `CCCOc1ccccc1C1C(C(=O)OC)=CN(C(C)C)C=C1C(=O)OC`: the Potency result is “inactive”.

On to `O=[N+]([O-])c1ccc(/C=[N+](\[O-])[C@@H]2CCCC[C@@H]2/[N+]([O-])=C/c2ccc([N+](=O)[O-])o2)o1`, for which the Potency was 42.3 µM (active).

On to `CCOC(=O)C1(CC2CCCCO2)CCN(S(=O)(=O)c2ccc(OC)cc2)CC1` (stereo not drawn), for which the Potency result was “inactive”.

With `Cc1ccc2nc3c(cc(C(=O)NC4CCCCC4)c(=N)n3C3CCCCC3)c(=O)n2c1`, the Potency result was “inactive”.

As for `COc1ccc(/C=N/NC(=O)c2cc[nH]n2)cc1Cn1nc(C)c([N+](=O)[O-])c1C`, the Potency entry is “inactive”.

On to `CCC/C=C/c1ccc(CN2C(CC(C)C)C(=O)N(Cc3cn(CCC4OCCO4)nn3)CCS2(=O)=O)cc1` (stereo not drawn), for which the Potency was 35.5 µM (active).

As to `O=C(CNC(=O)OCc1ccccc1)Oc1cc2oc(=O)cc(-c3ccccc3)c2cc1Cl`, the Potency result was “inactive”.

Consider `CC(C)c1cc(C(=O)N/N=C/C(Br)=C/c2ccccc2)[nH]n1`, for which the Potency was 31.6 µM (active).

Take `COc1ccc(C2CC(c3ccccc3)=NN2c2ccccc2)c(C(=O)O)c1OC` (stereo not drawn): the Potency entry is “inactive”.

With `Brc1ccc(C2=CC(c3ccco3)n3nnnc3N2)cc1` (stereo not drawn), the Potency entry was “inactive”.

Regarding `Cc1cc(N2CCN(C(=O)c3ccco3)CC2)n2nc(-c3cccc(Cl)c3)cc2n1`, the Potency was 35.5 µM (active).

Take `CCOCCCNC(=O)c1c(N)n(-c2ccc3c(c2)OCO3)c2nc3ccccc3nc12`: the Potency entry is “inactive”.

Turning to `CCCn1nc(-c2ccccc2)c2nc3ccccc3nc21`, the Potency entry was “inactive”.

For the compound `CCOC(=O)c1ccc(NC(=O)CC2C(=O)N(c3ccccc3)C(=O)N2Cc2ccc(C)cc2)cc1` (stereo not drawn), the Potency is 22.4 µM (active).

As to `CCc1cc(=O)oc2c(C)c(O)c(CN(C)C)cc12`, the Potency entry was “inactive”.

`CSc1ccc(CN(C)CC(=O)Nc2ccc(C)cc2Br)cc1`: the Potency entry was “inactive”.

In the case of `CC(C)(C)C(=O)Nc1ccc(C(=O)Nc2cccc(Oc3ccc(C(=O)O)c(C(=O)O)c3)c2)cc1`, the Potency entry is “inactive”.

With `Cc1ccc2nc3c(cc2c1)c(NC(=O)C(C)(C)C)nn3CC(C)C`, the Potency result was “inactive”.

Turning to `COc1ccccc1OCc1nnc(SCC(=O)N2CCCCC2)o1`, the Potency result was “inactive”.

On to `N=c1c(C(=O)NC2CCCC2)cc2c(=O)n3ccccc3nc2n1CC1CCCO1` (stereo not drawn), for which the Potency result is “inactive”.

Regarding `O=C(C1=CC=CN2CCS(=O)(=O)N=C12)N1CCN(c2cccc(Cl)c2)CC1`, the Potency result is “inactive”.

`CC(C)C[C@H](N)c1nnc(S(=O)(=O)Cc2ccc(F)cc2)o1`: the Potency was 31.6 µM (active).

For the compound `O=C(Nc1ccc(F)cc1)c1cccc2ccccc12`, the Potency result was “inactive”.

With `CN(C)c1ccc(/C=C/c2nc3ccccc3c(=O)n2CCO)cc1`, the Potency result was “inactive”.

Consider `COc1cc(OC)c(NC(=O)C(C)n2nc(-c3ccc(C)c(C)c3)ccc2=O)cc1Cl` (stereo not drawn), for which the Potency is 35.5 µM (active).

Regarding `Cn1nc(-c2ccccn2)nc2c(=O)n(C)c(=O)nc1-2`, the Potency was 17.8 µM (active).

On to `CC[C@@H]1C(c2cccc(Cl)c2)=NN(c2ccc(Br)cc2)[C@H]1C(=O)N1CCOC1=O`, for which the Potency entry is “inactive”.

Regarding `COc1ccc(C2=CC(c3cccc(C)c3)n3nnnc3N2)cc1` (stereo not drawn), the Potency result is “inactive”.

Turning to `O=C(c1ccc(-n2c(SCc3cc(F)ccc3F)nc3ccccc3c2=O)cc1)N1CCOCC1`, the Potency entry was “inactive”.

For the compound `CC[C@@H](C)[C@H](CN[C@H](CNC)C(C)C)NC[C@@H](C)c1ccc(CC(C)C)cc1`, the Potency was 22.4 µM (active).

Consider `CC(C)c1ccc(C(=O)N2CCN(c3cnn(C)c(=O)c3Cl)CC2)cc1`, for which the Potency entry is “inactive”.

Turning to `COc1ccc(-n2c(=O)/c(=C\c3cccs3)s/c2=C(/C#N)C(=O)NCCN2CCOCC2)cc1`, the Potency result was “inactive”.

Regarding `Cc1n[nH]c(C)c1S(=O)(=O)N(CC(=O)NC(C)c1ccccc1)c1ccc(C(C)C)cc1` (stereo not drawn), the Potency was 35.5 µM (active).

With `COC(=O)[C@@H]1CCCN1C(=O)c1cnn(-c2ncc3c(n2)-c2ccccc2CCC3)c1C1CC1`, the Potency result was “inactive”.

In the case of `Cc1ccc(Nc2nc(N)nc(CCl)n2)cc1`, the Potency is 4.74 µM (active).

Turning to `COc1ccc(-c2c(C)c3ccc(O)c(CN4CCC(C)CC4)c3oc2=O)cc1OC`, the Potency entry is “inactive”.

Regarding `CC(C)c1ccc(/C=C2\Oc3c(ccc(O)c3CN3CCN(C)CC3)C2=O)cc1`, the Potency result was “inactive”.

`O=C(c1ccc2nc(-c3ccccc3)c(-c3ccccc3)nc2c1)N1CCCCC1`: the Potency entry was “inactive”.

For `Sc1nnc(-c2ccco2)n1-c1ccc(Br)cc1`, the Potency entry is “inactive”.

Turning to `CC(C)(C=O)C1=CC(=O)c2ccccc2C1=O`, the Potency is 10 µM (active).

Regarding `CC(C)(C)C(=O)NC(=S)Nc1ccc(C(F)(F)F)cc1`, the Potency result was “inactive”.

For the compound `S=C(NCCCN1CCOCC1)N1CCN(c2nc(-c3ccc(Cl)cc3)cs2)CC1`, the Potency is 31.6 µM (active).

Regarding `CCC(C)(C)c1ccc(OCCCC[n+]2cccc(C)c2C)c(C(C)(C)CC)c1`, the Potency was 31.6 µM (active).

Consider `Cc1nn2c(nc(N3CCCCC3)c3ccccc32)c1C=O`, for which the Potency entry was “inactive”.

With `Cc1c(C2(O)CCCCC2)[nH]c2cc(C(F)(F)F)ccc12`, the Potency was 35.5 µM (active).

As to `CCOC1=C2CN(S(=O)(=O)c3ccc(C)cc3)[C@H](c3cccc4ccccc34)C[C@H]2C(C#N)(C#N)C(C#N)(C#N)C1`, the Potency was 12.6 µM (active).

For the compound `COc1ccc(/C=C/CN2CCN(CC(C)C)C(CCO)C2)cc1` (stereo not drawn), the Potency entry was “inactive”.

Take `O=C1C(=C(I)I)c2ccccc2-c2ccccc21`: the Potency is 26.7 µM (active).

With `O=c1cc(CN2CCN(Cc3ccccc3)CC2)c2ccc(O)c(O)c2o1`, the Potency entry was “inactive”.

Turning to `C[C@H](O)[C@@H]1C(=O)N2CCc3c([nH]c4ccccc34)[C@@H]2C[C@@H]1N(C)C(=O)c1ccco1`, the Potency result was “inactive”.

Regarding `COc1ccccc1/N=C/c1c(C)c(C#N)c2nc3ccccc3n2c1O`, the Potency entry is “inactive”.

For `COc1cccc(C(=O)COC(=O)CCC(=O)c2ccccc2)c1`, the Potency entry was “inactive”.

For the compound `COc1cccc(S(=O)(=O)N(C)C[C@@H]2OCc3cnnn3CCCC(=O)N([C@@H](C)CO)C[C@H]2C)c1`, the Potency result is “inactive”.

Regarding `c1ccc(-c2cc(NCCN3CCCCC3)c3ccccc3n2)cc1`, the Potency is 20 µM (active).

Take `CCN(CC)c1ccc(/C=c2\sc3nc4ccccc4n3c2=O)c(O)c1`: the Potency result is “inactive”.

Turning to `CCC(C(=O)Nc1cc(OC)cc(OC)c1)n1nc(-c2ccc(C)c(C)c2)ccc1=O` (stereo not drawn), the Potency is 25.1 µM (active).

With `COc1ccc(-n2c(N)c(C(=O)NCc3ccco3)c3nc4ccccc4nc32)cc1OC`, the Potency result was “inactive”.

On to `COc1ccc(-c2cc3ccc(OC(C)C(=O)O)cc3oc2=O)cc1` (stereo not drawn), for which the Potency entry is “inactive”.

As to `CN1CCN(C2=CC3=CC(=C(C#N)C#N)CCC3CC2)CC1` (stereo not drawn), the Potency result is “inactive”.

The record behind these values is ChEMBL document CHEMBL1201862, “PubChem BioAssay data set” (2004).
